# Experimental data reported in ChEMBL document CHEMBL1961873, “Compounds: GSK PKIS; Assays: Nanosyn kinase panel” (2012).
# Tests used:
# [1] = target: Serine/threonine-protein kinase MRCK alpha (Homo sapiens) (UniProt Q5VT25); settings: at 0.1 µM
# [2] = target: Serine/threonine-protein kinase MRCK alpha (Homo sapiens) (UniProt Q5VT25); settings: at 1 µM
# [3] = target: Serine/threonine-protein kinase MRCK beta (Homo sapiens) (UniProt Q9Y5S2); settings: at 0.1 µM
# [4] = target: Serine/threonine-protein kinase MRCK beta (Homo sapiens) (UniProt Q9Y5S2); settings: at 1 µM
# [5] = target: Ribosomal protein S6 kinase alpha-5 (Homo sapiens) (UniProt O75582); settings: at 0.1 µM
# [6] = target: Ribosomal protein S6 kinase alpha-5 (Homo sapiens) (UniProt O75582); settings: at 1 µM
# [7] = target: Ribosomal protein S6 kinase alpha-4 (Homo sapiens) (UniProt O75676); settings: at 0.1 µM
# [8] = target: Ribosomal protein S6 kinase alpha-4 (Homo sapiens) (UniProt O75676); settings: at 1 µM
# [9] = target: Ribosomal protein S6 kinase beta-1 (Homo sapiens) (UniProt P23443); settings: at 0.1 µM
# [10] = target: Ribosomal protein S6 kinase beta-1 (Homo sapiens) (UniProt P23443); settings: at 1 µM
# Chain of Serine/threonine-protein kinase MRCK beta (Homo sapiens) (Q9Y5S2 whole entry): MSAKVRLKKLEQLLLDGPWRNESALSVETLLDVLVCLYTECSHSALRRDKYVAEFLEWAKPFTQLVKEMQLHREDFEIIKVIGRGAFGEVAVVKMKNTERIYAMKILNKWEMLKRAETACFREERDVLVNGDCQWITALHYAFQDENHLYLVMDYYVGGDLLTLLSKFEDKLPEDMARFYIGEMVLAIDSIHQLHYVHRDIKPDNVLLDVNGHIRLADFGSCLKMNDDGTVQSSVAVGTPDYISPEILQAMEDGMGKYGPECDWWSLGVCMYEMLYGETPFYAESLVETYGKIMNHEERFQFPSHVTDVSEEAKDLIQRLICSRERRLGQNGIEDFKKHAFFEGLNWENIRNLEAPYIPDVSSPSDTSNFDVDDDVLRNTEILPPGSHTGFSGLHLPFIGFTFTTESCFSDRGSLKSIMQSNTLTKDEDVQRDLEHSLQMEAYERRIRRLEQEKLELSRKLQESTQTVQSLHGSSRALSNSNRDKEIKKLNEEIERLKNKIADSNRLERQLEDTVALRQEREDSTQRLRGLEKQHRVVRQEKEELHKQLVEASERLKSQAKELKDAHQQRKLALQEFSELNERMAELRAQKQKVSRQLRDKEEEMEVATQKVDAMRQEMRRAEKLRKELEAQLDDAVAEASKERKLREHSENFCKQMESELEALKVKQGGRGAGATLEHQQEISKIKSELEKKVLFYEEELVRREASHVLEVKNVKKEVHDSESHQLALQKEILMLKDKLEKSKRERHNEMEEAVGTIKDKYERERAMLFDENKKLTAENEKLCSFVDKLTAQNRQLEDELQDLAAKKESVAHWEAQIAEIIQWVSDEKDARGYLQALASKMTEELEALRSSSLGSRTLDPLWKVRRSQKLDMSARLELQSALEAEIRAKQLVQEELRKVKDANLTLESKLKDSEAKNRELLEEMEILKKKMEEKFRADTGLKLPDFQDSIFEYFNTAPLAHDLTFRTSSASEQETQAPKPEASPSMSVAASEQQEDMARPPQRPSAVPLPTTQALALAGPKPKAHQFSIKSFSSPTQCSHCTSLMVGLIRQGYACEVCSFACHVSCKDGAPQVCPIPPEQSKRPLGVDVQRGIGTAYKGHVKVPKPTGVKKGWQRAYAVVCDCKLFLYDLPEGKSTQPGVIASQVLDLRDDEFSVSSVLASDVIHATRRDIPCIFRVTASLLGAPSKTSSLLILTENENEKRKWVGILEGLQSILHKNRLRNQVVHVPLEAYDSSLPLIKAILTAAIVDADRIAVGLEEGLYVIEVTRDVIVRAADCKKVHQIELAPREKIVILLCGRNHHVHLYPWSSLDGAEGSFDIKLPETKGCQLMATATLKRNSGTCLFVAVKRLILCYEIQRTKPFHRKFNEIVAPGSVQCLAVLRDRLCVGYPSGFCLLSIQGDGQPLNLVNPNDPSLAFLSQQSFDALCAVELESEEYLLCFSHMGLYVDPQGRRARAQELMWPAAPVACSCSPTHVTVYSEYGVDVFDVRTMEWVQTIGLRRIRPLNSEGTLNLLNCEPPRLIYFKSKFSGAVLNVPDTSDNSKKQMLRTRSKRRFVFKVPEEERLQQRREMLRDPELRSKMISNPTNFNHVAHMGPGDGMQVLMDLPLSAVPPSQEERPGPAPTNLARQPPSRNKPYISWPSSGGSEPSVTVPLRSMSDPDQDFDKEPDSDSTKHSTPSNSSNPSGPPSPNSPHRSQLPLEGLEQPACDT
# Chain of Ribosomal protein S6 kinase alpha-4 (Homo sapiens) (O75676 whole entry, looked up): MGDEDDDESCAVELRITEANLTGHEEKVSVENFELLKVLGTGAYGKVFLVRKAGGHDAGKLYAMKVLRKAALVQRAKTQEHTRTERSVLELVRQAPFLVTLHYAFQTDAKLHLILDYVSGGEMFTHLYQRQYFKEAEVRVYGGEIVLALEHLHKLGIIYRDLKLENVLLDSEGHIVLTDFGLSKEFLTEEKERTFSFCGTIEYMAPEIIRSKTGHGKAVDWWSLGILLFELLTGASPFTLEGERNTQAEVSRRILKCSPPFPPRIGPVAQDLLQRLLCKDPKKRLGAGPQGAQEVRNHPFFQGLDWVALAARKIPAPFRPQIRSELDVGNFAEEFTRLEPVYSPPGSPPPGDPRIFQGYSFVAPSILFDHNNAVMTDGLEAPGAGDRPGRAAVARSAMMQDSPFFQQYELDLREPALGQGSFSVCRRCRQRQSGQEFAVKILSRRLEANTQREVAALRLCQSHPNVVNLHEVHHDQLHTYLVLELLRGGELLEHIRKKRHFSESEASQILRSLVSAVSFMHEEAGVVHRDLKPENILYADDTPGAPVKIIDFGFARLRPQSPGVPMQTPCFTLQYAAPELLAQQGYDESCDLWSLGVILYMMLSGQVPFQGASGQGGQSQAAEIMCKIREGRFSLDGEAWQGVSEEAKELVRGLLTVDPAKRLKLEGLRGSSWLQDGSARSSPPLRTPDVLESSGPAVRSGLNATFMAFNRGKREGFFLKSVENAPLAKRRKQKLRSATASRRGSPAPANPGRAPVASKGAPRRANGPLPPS
# Chain of Serine/threonine-protein kinase MRCK alpha (Homo sapiens) (Q5VT25 whole entry): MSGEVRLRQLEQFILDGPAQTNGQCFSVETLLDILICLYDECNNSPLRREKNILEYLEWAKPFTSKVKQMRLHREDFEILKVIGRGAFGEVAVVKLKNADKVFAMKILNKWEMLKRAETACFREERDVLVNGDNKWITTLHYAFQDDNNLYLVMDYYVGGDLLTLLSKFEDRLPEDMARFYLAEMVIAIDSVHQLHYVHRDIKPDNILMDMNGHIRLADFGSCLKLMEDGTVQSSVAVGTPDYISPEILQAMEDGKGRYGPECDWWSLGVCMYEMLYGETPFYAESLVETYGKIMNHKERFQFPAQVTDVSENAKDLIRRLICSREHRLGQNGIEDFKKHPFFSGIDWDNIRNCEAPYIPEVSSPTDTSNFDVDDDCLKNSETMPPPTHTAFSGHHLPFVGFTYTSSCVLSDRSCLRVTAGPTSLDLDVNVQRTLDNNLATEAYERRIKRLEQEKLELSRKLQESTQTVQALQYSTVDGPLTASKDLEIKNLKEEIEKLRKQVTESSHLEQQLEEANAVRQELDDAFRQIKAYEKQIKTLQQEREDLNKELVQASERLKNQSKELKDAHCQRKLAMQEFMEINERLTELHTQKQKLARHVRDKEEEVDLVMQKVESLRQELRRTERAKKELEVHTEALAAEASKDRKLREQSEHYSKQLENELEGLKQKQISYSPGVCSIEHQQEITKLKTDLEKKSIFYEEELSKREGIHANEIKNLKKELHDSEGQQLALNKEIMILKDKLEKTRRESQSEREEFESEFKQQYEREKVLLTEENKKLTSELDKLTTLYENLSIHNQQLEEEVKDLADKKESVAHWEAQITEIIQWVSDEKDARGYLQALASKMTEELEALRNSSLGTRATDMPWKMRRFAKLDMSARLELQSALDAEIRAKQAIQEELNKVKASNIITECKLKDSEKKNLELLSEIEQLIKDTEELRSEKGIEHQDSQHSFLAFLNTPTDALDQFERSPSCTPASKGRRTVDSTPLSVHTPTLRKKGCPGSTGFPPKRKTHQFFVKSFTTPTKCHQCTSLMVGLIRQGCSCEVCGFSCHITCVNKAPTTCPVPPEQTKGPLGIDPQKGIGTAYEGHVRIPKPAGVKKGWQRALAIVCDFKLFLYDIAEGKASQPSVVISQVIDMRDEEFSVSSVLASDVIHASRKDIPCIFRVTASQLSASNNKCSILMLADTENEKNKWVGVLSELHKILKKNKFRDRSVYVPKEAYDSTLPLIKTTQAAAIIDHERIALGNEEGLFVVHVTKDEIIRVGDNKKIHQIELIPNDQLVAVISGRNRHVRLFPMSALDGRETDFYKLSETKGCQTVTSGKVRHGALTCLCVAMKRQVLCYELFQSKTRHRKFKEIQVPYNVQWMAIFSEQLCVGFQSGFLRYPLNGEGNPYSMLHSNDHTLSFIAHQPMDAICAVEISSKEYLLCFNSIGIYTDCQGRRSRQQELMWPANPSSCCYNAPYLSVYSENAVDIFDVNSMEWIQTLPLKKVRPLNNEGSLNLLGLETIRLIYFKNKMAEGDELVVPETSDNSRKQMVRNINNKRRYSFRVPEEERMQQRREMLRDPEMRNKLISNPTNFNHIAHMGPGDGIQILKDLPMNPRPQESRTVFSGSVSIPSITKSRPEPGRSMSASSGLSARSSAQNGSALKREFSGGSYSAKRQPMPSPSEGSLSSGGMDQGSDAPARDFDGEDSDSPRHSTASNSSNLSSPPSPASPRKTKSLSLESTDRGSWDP
# Chain of Ribosomal protein S6 kinase beta-1 (Homo sapiens) (P23443 whole entry, looked up): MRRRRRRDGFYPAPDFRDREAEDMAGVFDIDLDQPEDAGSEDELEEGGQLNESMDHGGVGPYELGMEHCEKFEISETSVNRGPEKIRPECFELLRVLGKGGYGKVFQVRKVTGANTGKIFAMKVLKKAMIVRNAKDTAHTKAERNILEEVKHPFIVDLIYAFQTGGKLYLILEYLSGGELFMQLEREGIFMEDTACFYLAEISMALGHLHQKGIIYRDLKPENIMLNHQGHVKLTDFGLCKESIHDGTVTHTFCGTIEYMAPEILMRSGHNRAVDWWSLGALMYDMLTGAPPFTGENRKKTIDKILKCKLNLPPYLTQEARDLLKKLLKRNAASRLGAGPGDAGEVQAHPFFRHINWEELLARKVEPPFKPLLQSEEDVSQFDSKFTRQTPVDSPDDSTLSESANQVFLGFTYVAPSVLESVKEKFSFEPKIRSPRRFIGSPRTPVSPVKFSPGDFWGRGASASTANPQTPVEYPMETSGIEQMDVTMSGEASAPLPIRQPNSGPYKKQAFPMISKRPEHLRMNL
Structure (SMILES),inhibition [1] [%],inhibition [2] [%],inhibition [3] [%],inhibition [4] [%],inhibition [5] [%],inhibition [6] [%],inhibition [7] [%],inhibition [8] [%],inhibition [9] [%],inhibition [10] [%]
COc1ccc2ncn(-c3cc(O[C@H](C)c4ccccc4Cl)c(C(N)=O)s3)c2c1,-0.38,1.13,0.7,3.24,2.21,1.33,3.9,2.99,0.38,2.8
CNC(=O)c1cncc(/C=C/c2c(C)cccc2C)c1,1.09,4.17,-0.27,-0.99,-1.22,-0.95,1.35,1.5,2.04,0.86
O=C(Nc1n[nH]c2cc(-c3ccccc3)ccc12)C1CC1,0.05,-1.04,0.91,0.02,5.17,5.56,2.14,1.76,0.9,1.27
COc1ccc(-c2ccc3c(NC(=O)C4CC4)n[nH]c3n2)cc1,0.51,3.19,-0.1,0.25,1.32,2.82,2.27,2.9,0.22,0.21
CCc1cccc(CC)c1/C=C/c1cncc(C(=O)NC)c1,0.02,0.07,0.83,1.46,3.05,2.79,0.51,2.52,1.3,0.41
CN(C)CCCNc1nccc(-c2c(-c3ccc(F)cc3)nn3cc(C(F)(F)F)ccc23)n1,0.46,1.03,0.48,1.09,1.3,2.69,1.95,4.5,2.93,3.55
NC(=O)c1cc(-c2ccncc2)cc(-c2ccccc2)c1N,0.84,-0.04,1.07,2.4,-1.53,0.93,2.32,3.43,3.54,2.1
CN1CCN(CCCNc2nc3ccc(Oc4ccc(NC(=O)Nc5cc(C(F)(F)F)ccc5F)cc4)cc3[nH]2)CC1,1.76,-0.74,2.45,2.84,1.13,-0.08,1.93,2.99,1.14,4.19
C[C@@H](Oc1cc(-n2cnc3ccc(OCC4CCN(C)CC4)cc32)sc1C(N)=O)c1ccccc1Cl,3.98,9.1,1.18,1.35,4.97,7.75,3.23,7.58,2.88,6.79
COc1cc(Nc2ncc3c(C)nc(-c4cccc(C(F)(F)F)c4)n3n2)cc(OC)c1OC,-0.66,4.12,-1.16,-0.4,2.79,5.2,2.89,8.48,2.17,5.51
COC(=O)Nc1nc2ccc(Sc3ccc(NC(=O)Nc4cc(C(F)(F)F)ccc4F)cc3)cc2[nH]1,0.78,0.4,-0.23,-1,1.97,2.08,0.7,0.37,78.2,7.6
NCc1ccc(-n2c(-c3nonc3N)nc3cnccc32)cc1,43.4,90.6,59.8,83.5,54.7,78.7,20.1,63.3,21.3,69.9
Nc1nccc(-c2c(-c3ccc(F)cc3)ncn2C2CCC(O)CC2)n1 (stereo not given),-0.25,-0.81,0.88,0.56,-1.03,-0.24,-1.62,-0.73,-1.59,-1.84
COc1cc2ncn(-c3cc(OCCc4ccccc4)c(C(N)=O)s3)c2cc1OC,1.17,2.94,1.02,1.01,1.83,0.4,0.49,0.9,1.13,0.05
COc1cccc(/C=N/Nc2ncnc3c2cnn3-c2cccc(OC)c2)c1,1.64,-0.23,-0.8,0.84,2.19,-0.07,2.48,2.78,1.49,2.2
COc1ccc2cc(-c3c(-c4ccncc4)nc(-c4ccc([S+](C)[O-])cc4C)n3C)ccc2c1 (stereo not given),-1.8,1.91,0.22,1.15,-7.06,-6.22,-0.04,-0.04,0.21,0.05
CCS(=O)(=O)c1ccc(OC)c(Nc2ncc(-c3ccccc3Cl)o2)c1,-0.23,1.6,-0.41,0.3,0.87,3.53,0.38,1.77,0.04,2.73
